High-throughput results (PubChem BioAssay)
SENP8 block-1 = SENP8 protease inhibition; inhibition, % at 10 µM; Q96LD8; purified SENP8, Z-RLRGG-aminoluciferin cleavage, luminescence; AID 2540; 330,000 tested, 1.2% active; in the data active means inhibition above about 50%
SENP6 block = SENP6 protease inhibition; Q9GZR1; Recombinant SENP6 catalytic domain, aminoluciferin luminescence; inhibition, % at 10 µM; 330,000 tested, 1.8% active;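 active means inhibition above about 50% at the single tested dose, limit read from the data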;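 further: plate controls were DMSO wells with enzyme for no effect and DMSO wells lacking enzyme for full effect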
Target sequence (Q9GZR1 628-1112 limits assumed): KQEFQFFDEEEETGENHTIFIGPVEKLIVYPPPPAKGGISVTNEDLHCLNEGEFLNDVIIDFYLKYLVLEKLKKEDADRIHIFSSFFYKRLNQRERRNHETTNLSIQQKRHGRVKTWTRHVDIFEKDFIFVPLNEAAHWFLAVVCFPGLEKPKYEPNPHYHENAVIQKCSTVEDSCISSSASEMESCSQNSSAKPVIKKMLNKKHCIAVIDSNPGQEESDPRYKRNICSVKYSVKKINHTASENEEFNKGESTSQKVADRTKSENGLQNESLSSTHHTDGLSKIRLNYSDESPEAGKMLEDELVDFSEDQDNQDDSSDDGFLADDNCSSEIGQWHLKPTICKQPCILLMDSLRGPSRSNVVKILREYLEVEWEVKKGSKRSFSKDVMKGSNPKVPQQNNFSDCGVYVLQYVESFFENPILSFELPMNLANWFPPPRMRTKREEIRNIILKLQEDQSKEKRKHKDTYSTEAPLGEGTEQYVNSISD
SENP8 block-2 = SENP8 (human) protease inhibition. recombinant SENP8, Nedd8 substrate fluorescence. inhibition, % at 20 µM. 360,000 tested, 0.64% active; in the data active means inhibition mostly above about 40%, no sharp cut-off; inactive means mostly below about 27%
Platelet DG rel = modulates dense granule release in human platelets | human platelet-rich plasma, SFLLRN dense granule ATP release, luminescence | inhibition, %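 (compounds screened at 7.5 µM in platelet-rich plasma)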 | 300,000 tested, 0.22% active | AID 1663;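 active means mean replicate score, as percent of positive control, at or above 50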
SENP7 inh = inhibitors of human SENP7 protease; recombinant SENP7, Z-RLRGG-aminoluciferin luminescence, 40 min; AID 434973; 330,000 tested, 1.5% active; Q9BQF6; inhibition, % at 5 µM;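 active means inhibition above about 50% at the single test dose, limit read from the data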;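 further: plate controls were DMSO with enzyme for no effect and no enzyme buffer wells for full effect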
SENP8 conf = confirmation of human SENP8 protease inhibitors. shares compounds with SENP7 inh. Recombinant SENP8, Z-RLRGG-aminoluciferin luminescence, 60 min. inhibition, % at 12.5 µM. 6,200 tested, 40% active. AID 488912;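 active means mean inhibition across replicates above about 50%, limit read from the data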
SENP6 confirm = human SENP6 inhibition, confirmed; shares compounds with SENP7 inh; recombinant SENP6, Z-RLRGG-aminoluciferin luminescence; inhibition, % at 12.5 µM; 6,200 tested, 58% active
SENP7 conf = confirmation of human SENP7 protease inhibitors | shares compounds with SENP7 inh | recombinant SENP7, Z-RLRGG-aminoluciferin luminescence, 40 min | inhibition, % at 12.5 µM | 6,200 tested, 69% active | AID 488917
Casp3 SENP sel = inhibits human caspase-3 in SENP selectivity test. shares compounds with SENP7 inh. 6,200 tested, 60% active. inhibition, % at 12.5 µM. AID 488918. purified caspase-3, Z-DEVD-aminoluciferin luminescence, 60 min;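 active means mean inhibition above about 50%, limit read from the data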;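 further: plate controls were enzyme with DMSO for no effect and wells without caspase-3 for full effect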
SENP luc ctr = interferes with luciferase luminescence in SENP counter-screen | shares compounds with SENP7 inh | Pre-incubated SENP8/Z-RLRGG-aminoluciferin, luciferase luminescence interference | inhibition, % at 12.5 µM | 6,200 tested, 39% active;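 active means mean inhibition above about 50% when retested at one dose, limit read from the data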;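 further: plate controls were DMSO wells with completed reaction for no effect and substrate without enzyme for full effect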
Starred values were filed as active, the others as inactive; i = inactive; / = no result given. Hits are enriched below; roughly 2.4% of the tested compounds scored in any of these assays.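 How the source made its calls, unless noted: active means mean inhibition above about 50% in the one-dose retest (limit read from the data); inactive means the rest.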

SMILES	SENP8 block-1	SENP6 block	SENP8 block-2	Platelet DG rel	SENP7 inh	SENP8 conf	SENP6 confirm	SENP7 conf	Casp3 SENP sel	SENP luc ctr
O=C(NCCc1ccccc1)c1ccc2c(c1)OCO2	30	57*	16	3	57*	52*	48	82*	78*	57*
COc1ccc2nc(-c3ccc(N)cc3)[nH]c2c1	54*	75*	i	29	83*	68*	61*	91*	86*	74*
COc1cccc(NC(=O)Nc2ccc3nsnc3c2)c1	44	50*	-123	1	-10	57*	52*	77*	38	54*
COc1ccc(NC(=O)c2cnn(-c3ccccc3)c2C)cc1OC	29	52*	14	5	41	25	25	64*	63*	46
Cc1ccccc1NC(=O)/C=C/c1cccs1	23	-6	3	36	63*	52*	51*	86*	80*	70*
COc1ccccc1NC(=O)COC(=O)c1c(C)nn(-c2ccccc2)c1C	95*	93*	5	/	97*	96*	96*	101*	95*	75*
Cc1oc2c(c1C(=O)O)C(=O)c1ccccc1C2=O	30	63*	45*	1	18	12	52*	30	51*	18
CC(N=Cc1cc([N+](=O)[O-])ccc1O)c1ccccc1 (centres undefined)	-5	16	-9	-1	9	/	/	/	/	/
O=C(OCC(=O)N1CCc2ccccc21)c1ccccc1[N+](=O)[O-]	86*	87*	4	/	91*	94*	94*	102*	95*	74*
C/C(=N\Nc1nc2ccccc2s1)c1cccs1	75*	60*	-19	3	84*	92*	91*	98*	60*	30
O=C(Cc1ccc(Br)cc1)c1ccc(O)cc1O	12	20	8	-5	-7	/	/	/	/	/
CCCN(CCC)C(=O)c1cn(C)c2ccc(S(=O)(=O)N3CCCC3)cc2c1=O	-11	-4	8	2	-13	/	/	/	/	/
Cc1ccc(NC(=O)CCCNC(=O)c2ccc(Cl)cc2)nc1	0	0	-5	9	2	/	/	/	/	/
Cc1ccc(NC(=O)N2CCCC2C(=O)NCc2ccc(Cl)cc2)cc1 (centres undefined)	1	3	22	1	1	/	/	/	/	/
CC(C)Cc1cc(C(=O)Nc2ccc(Br)cc2)no1	-8	3	26	-2	-4	/	/	/	/	/
COc1ccccc1NC(=O)Nc1nc(CC(=O)N2CCN(c3ccccc3F)CC2)cs1	-3	-9	-5	-1	-17	/	/	/	/	/
O=C(Nc1cccnc1)c1cc(-c2ccccc2)on1	48	75*	9	-5	69*	36	49	86*	75*	32
O=C(NC(=O)c1ccccc1)Nc1ccccc1	77*	83*	6	3	93*	5	27	50*	46	19
Cc1cccc(C)c1N1C(=O)CCC(C)(C)C1=O	-4	-35	7	3	-5	/	/	/	/	/
Cc1nn(-c2ccccc2)c2c1C(c1ccc(Br)s1)C(C#N)=C(N)O2 (centres undefined)	/	/	14	/	/	/	/	/	/	/
CSc1ccccc1-c1nnc(-c2ccccc2)o1	74*	84*	-212	2	83*	66*	81*	96*	78*	62*
COc1ccc(O)c(-c2cc(-c3ccc(F)cc3)n[nH]2)c1	40	56*	-10	2	43	62*	59*	78*	20	68*
N/C(=N\OC(=O)c1ccco1)c1cccc(Br)c1	52*	78*	19	1	74*	70*	68*	90*	76*	67*
COc1ccc2c(c1)oc(=O)c1ccccc12	2	-5	-1	0	-9	/	/	/	/	/
O=C(Nc1nc(-c2ccc3c(c2)OCO3)cs1)C1COc2ccccc2O1 (centres undefined)	-6	-23	5	-12	-14	/	/	/	/	/
SMILES	SENP8 block-1	SENP6 block	SENP8 block-2	Platelet DG rel	SENP7 inh	SENP8 conf	SENP6 confirm	SENP7 conf	Casp3 SENP sel	SENP luc ctr
Cc1cc([N+](=O)[O-])cc(/C=N\NC(=O)C2COc3ccccc3O2)c1O (centres undefined)	22	64*	16	-9	6	24	12	66*	38	30
CCCCN(C=O)c1c(CC)nc2ccc(C(=O)NCCCN3CCCC3=O)cn12	/	/	-48	/	/	/	/	/	/	/
CN(C)c1cccc(C(=O)Nc2nc3ccccc3[nH]2)c1	37	33	-193	11	65*	41	44	81*	73*	43
COCc1ccc(CN2CCC(n3nccc3NC(=O)CCCc3ccccc3)CC2)o1	0	8	10	-5	1	/	/	/	/	/
CC(=O)N(C)c1ccc(N=Nc2c(C)[nH]n(C(N)=S)c2=O)cc1	78*	78*	18	7	85*	86*	87*	98*	96*	90*
O=S(=O)(NC1CCCCC1NCc1ccco1)c1ccc(Cl)cc1 (centres undefined)	-4	-22	14	4	92*	-4	2	9	6	-1
CC(C)c1ccc(-c2nc3ccccc3s2)cc1	98*	98*	-7	41	100*	98*	100*	102*	97*	97*
COc1cc2ccc(C(=O)O)cc2cc1OC	/	/	12	/	/	/	/	/	/	/
CCOC(=O)c1sc(NC(=O)c2ccccc2OC)nc1C	98*	97*	-113	12	102*	80*	70*	99*	63*	13
O=C(c1ccccc1)c1ccc2cc(O)ccc2c1	96*	99*	-25	71*	96*	7	99*	102*	92*	97*
O=C(Nc1ccc(Br)cn1)c1ccc(Br)s1	39	50*	11	/	48	10	16	77*	40	27
O=C(Nc1ccccc1)Nc1ccc(F)c([N+](=O)[O-])c1	11	27	9	1	17	/	/	/	/	/
Cc1ccc(C(=O)N2CCC3CC2c2cc(-c4ccc5c(c4)OCO5)ccc23)cc1 (centres undefined)	/	/	5	/	/	/	/	/	/	/
COC(=O)c1cccc(-c2noc(-c3ccccc3F)n2)c1	48	64*	10	/	81*	40	39	66*	56*	34
O=C(Nc1ccc(N2CCN(C(=O)c3ccc(Cl)cc3)CC2)cc1)c1ccc2c(c1)OCCO2	-9	-11	8	4	0	/	/	/	/	/
COC(=O)c1ccc(NC(=O)c2cc3sccc3n2C)cc1	/	/	-187	-5	/	/	/	/	/	/
Cc1cccc(NC(=O)c2ccc(N3CCOCC3)c([N+](=O)[O-])c2)n1	-2	-17	27	5	7	/	/	/	/	/
